Screens deposited in PubChem by The Scripps Research Institute Molecular Screening Center.
An excerpt weighted towards active compounds, which were near 2.3% of everything screened.
CHRM1 PAM: human M1 muscarinic receptor positive allosteric modulators, primary screen, CHO-K1 cells, Fluo-8 calcium fluorescence, 1536-well; actives 0.088% (n = 360,000); Muscarinic acetylcholine receptor M1 (Homo sapiens), P11229; AID 588819, 2011; activation, % at 3 µM; CHO-K1 hM1, ACh EC20; 0% = ACh EC20, 100% = maximal ACh; in the data active = activation above about 19%, passing the limit was not always enough
Target sequence (P11229 whole entry, looked up): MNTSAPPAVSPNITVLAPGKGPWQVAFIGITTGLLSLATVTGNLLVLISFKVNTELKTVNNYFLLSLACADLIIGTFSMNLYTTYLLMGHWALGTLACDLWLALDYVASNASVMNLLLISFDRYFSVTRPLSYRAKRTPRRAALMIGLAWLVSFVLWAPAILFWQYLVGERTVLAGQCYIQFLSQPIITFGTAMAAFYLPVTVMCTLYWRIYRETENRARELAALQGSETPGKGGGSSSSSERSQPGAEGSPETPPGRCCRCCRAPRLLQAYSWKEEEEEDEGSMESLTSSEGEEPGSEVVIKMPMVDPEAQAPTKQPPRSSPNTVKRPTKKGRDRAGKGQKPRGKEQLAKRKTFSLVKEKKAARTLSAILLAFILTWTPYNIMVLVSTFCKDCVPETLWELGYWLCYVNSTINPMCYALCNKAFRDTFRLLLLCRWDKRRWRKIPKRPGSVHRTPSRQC
CHO-K1 Ca antag: counter-screen for M1 antagonists: effect in parental CHO-K1 cells; inhibition, % at 3 µM; actives 0.6% (n = 360,000); ATP-induced calcium, Fluo-8 fluorescence;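 active = inhibition above a per-plate cutoff, the plate's mean sample inhibition plus 3 SD, cut at about 24% in these data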
CHO-K1 Ca PAM: nonselective calcium activators in parental CHO-K1 cells, primary screen, counter-screen for M1 PAM project, cell-based, Fluo-8 calcium fluorescence, full deck, 1536-well. activation, % at 3 µM. ATP EC20; 0% at ATP EC20, 100% at ATP max. actives 0.02% (n = 360,000);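 active = activation above the run cutoff, the mean activation of all test compounds plus 3 SD, cut at about 40% in these data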;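 also: peak over basal fluorescence ratio in a 140 s read after ATP addition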
CHRM1 antagonist: human M1 muscarinic receptor antagonists, primary screen, CHO-K1 cells, Fluo-8 calcium fluorescence, 1536-well; Muscarinic acetylcholine receptor M1 (Homo sapiens), P11229; CHO-K1 hM1, ACh EC80 antagonist; inhibition, % at 3 µM; actives 1.3% (n = 360,000); AID 588852, 2011;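 active = percent inhibition above its own plate's cutoff, namely the mean of that plate's compound wells plus 3 SD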;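 also: peak over basal fluorescence ratio during 140 s after agonist addition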
CHRM1 agonist: human M1 muscarinic receptor agonists, primary screen, Fluo-8 calcium fluorescence, CHO-K1 cells, HTS. CHO-K1 hM1, agonist mode; 0% DMSO, 100% acetylcholine EC100. activation, % at 3 µM. actives 0.33% (n = 360,000);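 active = activation above the run's mean compound activation plus 3 SD, cut at about 16% in these data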;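 also: peak over basal fluorescence ratio within a 140 s kinetic read after compound addition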
M1 ag parental: counter-screen for M1 agonists: effect in parental CHO-K1 cells | Fluo-8 calcium fluorescence; scaled to maximal ATP response, vehicle zero | activation, % at 3 µM | actives 0.48% (n = 360,000); in the data active = activation above about 15%;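 also: untransfected CHO-K1 host cells lacking M1 receptor as counterscreen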
Of the large screens only hits and unclear results are named; the others gave an inactive call.

Cc1nnc(SCc2cc(=O)n3[nH]cnc3n2)s1	CHO-K1 Ca antag 24.8
CC1CCCCN1CCNC(=O)c1cc2c(-c3ccccc3F)nn(C)c2s1 (stereo not drawn)	none
CC1(c2ccc(OC(F)F)cc2)NC(=O)N(CC(=O)Nc2ccc(Cl)cc2F)C1=O (stereo not drawn)	CHRM1 agonist 16.6
O=C(O)c1ccc(-c2cccc(-c3nn4c(=O)cc(N5CCNCC5)nc4s3)c2)cc1	none
CN(c1ccc(C(=O)COC(=O)C2CC2)cc1)S(C)(=O)=O	none
Fc1cc(Cl)ccc1Nc1nc(NCc2ccccc2)nc2ccsc12	none
CCC1(c2ccccc2)NC(=O)N(CC(=O)Nc2ccccc2N2CCCCC2)C1=O (stereo not drawn)	CHRM1 agonist 37, M1 ag parental 38
CCCCCCCn1c(=O)c(C(=O)OC)c(N)c2ccccc21	M1 ag parental 23
Cn1c2ccccc2c2cc(/C=N/NC(=O)c3cc(O)ccc3O)ccc21	CHO-K1 Ca antag 24.4, CHRM1 antagonist 29.9
Cc1ccc(-c2csc(NC(=O)CSC3=NCCS3)n2)cc1	CHO-K1 Ca antag 25
CCOC(=O)C1CCCN(C(=O)c2ccco2)C1 (stereo not drawn)	CHRM1 agonist 52
c1cnc2ncc3sccc3c2c1	M1 ag parental 18.6
COc1ccc(-c2csc(C(O)c3ccc(OC)cc3)n2)cc1 (stereo not drawn)	none
Cc1cc(C)nc(NS(=O)(=O)c2ccc(NC(=O)C3(c4ccc([N+](=O)[O-])cc4)CCCC3)cc2)n1	CHRM1 agonist 23.6
c1ccc2c(C(c3nnnn3-c3ccc4c(c3)OCCO4)N3CCCCC3)ccnc2c1 (stereo not drawn)	none (no result: CHRM1 PAM, CHRM1 antagonist, CHRM1 agonist)
O=[N+]([O-])c1ccc(-c2ccc(/C=N/Nc3nc(NCc4ccccc4)nc(N4CCOCC4)n3)o2)cc1	CHO-K1 Ca antag 24, CHRM1 antagonist 26, M1 ag parental 18
Cc1cc(C(F)(F)F)nc(-n2cc(-c3ccccc3)nn2)n1	none
COc1ccc(N2CC(C(=O)OCC(=O)Nc3cccc(C)c3C)CC2=O)cc1 (stereo not drawn)	none
CCS(=O)(=O)N1CCN(S(=O)(=O)c2ccc(Cl)s2)CC1	CHRM1 antagonist 37
C[C@H](CO)N1C[C@H](C)[C@H](CN(C)Cc2cccc(F)c2)Oc2ncc(Br)cc2C1=O	none
CCCC1(C(=O)OCC)NC(c2ccc(OC)cc2OC)C2C(=O)N(c3ccc4c(c3)OCCO4)C(=O)C21 (stereo not drawn)	CHO-K1 Ca antag 46.0
CCN(CC)c1ccc(/C=C2/C(=O)c3ccc(C(=O)O)cc3C2=O)cc1	CHO-K1 Ca antag 56.4, CHRM1 antagonist 76.2, CHRM1 agonist 186.4, M1 ag parental 62.2
O=C(NCc1cccnc1)C1CCCN(S(=O)(=O)c2cccc3nsnc23)C1 (stereo not drawn)	CHRM1 antagonist 38
CN(C)CCN(C(=O)C1CCN(S(=O)(=O)c2cccs2)CC1)c1nc2c(F)cccc2s1	none
CCOc1ccc(S(=O)(=O)N(CC(=O)NCc2cccnc2)c2ccc(F)cc2)cc1	none
COc1ccc(-c2cc(C(F)(F)F)nc(SCCC(=O)Nc3cc(C)on3)n2)cc1	none
CC(C1CC1)N(Cc1ccccc1)C(=S)Nc1ccccc1Cl (stereo not drawn)	M1 ag parental 18
O=C(COC(=O)c1ccc(F)cc1F)NCCNC(=O)COC(=O)c1ccc(F)cc1F	none
CCC(=O)NCC(c1ccco1)N1CCN(c2ccc(OC)cc2)CC1 (stereo not drawn)	M1 ag parental 17
Cc1cc(NC(=O)c2ccc(Cl)cc2)n(CCC#N)n1	M1 ag parental 16.2
O=C(c1ccc2c(c1)OCO2)C1CCCN(Cc2ccc3cccc(F)c3n2)C1 (stereo not drawn)	none
CCCC1CC(=O)NC1(C(=O)OCC)C(=O)OCC (stereo not drawn)	none
N/C(=N\OC(=O)Cc1ccc(-c2ccccc2)cc1)c1ccccn1	none
Cc1ccccc1N1CCN(C2CCCN(C(=O)CCC(=O)N(C)C)C2)CC1 (stereo not drawn)	none
Cc1c(C(=O)OCC(=O)N2C(C)CCCC2C)oc2ccccc12 (stereo not drawn)	none
CC12CN3CC(C)(CN(C1)C3c1ccc3c(c1)OCO3)C2O (stereo not drawn)	CHO-K1 Ca antag 100.3
